Measured values reported in PubChem BioAssay AID720690 (Broad Institute, 2013).
Measured potencies and affinities stand elsewhere. Activity calls are given as the source filed them.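 How the source made its calls: active means every repeat run showing a signal drop whose fitted half-maximal concentration is at most twice the top tested concentration; inconclusive means repeat runs disagree, or flat partial drop, or poor fit; inactive means the rest.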

Assay: general mammalian cell viability loss – activator set, cherry-pick, cytotoxicity control for miR-122 modulator project, dose response (AID 720690)
Settings: HEK293T viability, CellTiter-Glo luminescence, 48 h; series mostly up to 26 µM

Compound	outcome
COc1cccc(NC(=O)C[C@@H]2CC[C@@H]3[C@@H](COc4ccc(NS(=O)(=O)c5cccc(F)c5)cc4C(=O)N3C)O2)c1	inactive
CC(=O)Oc1ccc2c(c1)C(=O)c1ccccc1CO2	inactive
CCCNC(=O)Nc1ccc2c(c1)OC[C@H](C)N(CCC)C[C@H](C)[C@H](OC)CN(C)C2=O	inactive
CCC(=O)Nc1ccc2c(c1)C(=O)N(C)[C@@H]1CC[C@H](CC(=O)Nc3cccc(OC)c3)O[C@@H]1CO2	inactive
CCC(=O)N1[C@H](CO)[C@@H](c2ccccc2)[C@@H]1CN(C(C)C)S(C)(=O)=O	inactive
CNC[C@@H]1Oc2cc(C#CC3CCCC3)ccc2S(=O)(=O)N([C@@H](C)CO)C[C@@H]1C	inactive
CC(C)NC(=O)Nc1ccc2c(c1)C(=O)N(C)[C@@H]1CC[C@@H](CC(=O)NCC(F)(F)F)O[C@@H]1CO2	inactive
CC(=O)N(C)C[C@H]1Oc2cc(/C=C/c3ccccc3)ccc2S(=O)(=O)N([C@@H](C)CO)C[C@H]1C	inactive
C[C@@H]1CN([C@@H](C)CO)S(=O)(=O)c2ccc(-c3ccc(C(=O)N(C)C)cc3)cc2O[C@@H]1CN(C)C(=O)C1CCC1	inactive
COc1cccc(-c2ccc3c(c2)O[C@H](CN(C)C(=O)C2CCOCC2)[C@H](C)CN([C@H](C)CO)S3(=O)=O)c1	inactive
C/C=C/c1ccc([C@H]2[C@@H](CO)N(Cc3ccccn3)[C@H]2CNC(C)=O)cc1	inactive
COc1cccc(-c2nc(NCCN3CCOCC3)c3ccccc3n2)c1O	inactive
CN1C(=O)c2cc(NC(=O)Cc3ccccc3)ccc2OC[C@@H]2O[C@@H](CC(=O)O)CC[C@H]21	inactive
CCS(=O)(=O)Nc1ccc2c(c1)C(=O)N(C)[C@@H]1CC[C@@H](CC(=O)NCCCN3CCOCC3)O[C@H]1CO2	inactive
COc1cccc(NC(=O)N2[C@H](CO)[C@@H](c3ccccc3)[C@H]2CNCC(C)C)c1	inactive
CCCNC(=O)Nc1ccc2c(c1)C(=O)N(C)[C@@H]1CC[C@@H](CC(=O)NCC3CCCCC3)O[C@@H]1CO2	inactive
Cc1cc(C(=O)Nc2ccc3c(c2)C(=O)N(C)[C@H]2CC[C@H](CC(=O)N[C@@H](C)c4ccccc4)O[C@H]2CO3)no1	inactive
O=C(c1ccco1)N1CCN(C2CC(=O)N(c3ccccc3)C2=O)CC1 (centres undefined)	inactive
CN1C(=O)c2cc(NC(=O)Cc3ccccc3)ccc2OC[C@@H]2O[C@@H](CC(=O)NCc3ccc(Cl)cc3)CC[C@H]21	inactive
CCCNC(=O)C[C@H]1CC[C@H]2[C@H](COc3ccc(NC(=O)c4ccc(C(F)(F)F)cc4)cc3C(=O)N2C)O1	inactive

Compound	outcome
CNC(=O)C[C@H]1CC[C@@H]2[C@H](COc3ccc(NC(=O)C(C)C)cc3C(=O)N2C)O1	inactive
CCN(C[C@H]1N[C@H](CO)[C@H]1c1ccc(-c2ccc(F)cc2)cc1)C(=O)COC	inactive
C[C@@H]1CN([C@@H](C)CO)S(=O)(=O)c2ccc(C#CC3(O)CCCC3)cc2O[C@@H]1CN(C)C(=O)c1cccnc1	inactive
CCC(=O)N1[C@@H](CO)[C@@H](c2ccccc2)[C@@H]1CN(C(C)C)S(C)(=O)=O	inactive
Cc1onc(-c2ccccc2)c1C(=O)NCc1ccccn1	inactive
C[C@H]1CN([C@@H](C)CO)C(=O)c2cc(C#Cc3cccnc3)cnc2O[C@H]1CN(C)S(=O)(=O)c1ccccc1F	inactive
N=c1c2c(-c3ccccc3)c(-c3ccccc3)n(Cc3ccccc3)c2ncn1CCCO	inactive
C[C@@H]1CN([C@@H](C)CO)S(=O)(=O)c2ccc(C3=CCCCC3)cc2O[C@@H]1CN(C)C(=O)Cc1ccncc1	inactive
CN1C(=O)c2cc(NC(=O)c3ccc4c(c3)OCO4)ccc2OC[C@H]2O[C@H](CC(=O)O)CC[C@@H]21	inactive
COc1ccc(CNC(=O)NCCc2c[nH]c3ccccc23)cc1	inactive
CCCNC(=O)C[C@@H]1CC[C@@H]2[C@@H](COc3ccc(NC(=O)c4ccc(C(F)(F)F)cc4)cc3C(=O)N2C)O1	inactive
CC(C)C#Cc1ccc2c(c1)O[C@H](CN(C)C(=O)Nc1ccccc1)[C@H](C)CN([C@@H](C)CO)S2(=O)=O	inactive
COc1ccc(NS(=O)(=O)c2ccc(NC(=O)C(C)(C(F)(F)F)C(F)(F)F)cc2)nn1	inactive
CC1(C)CC(=O)c2cnc(NC(=O)c3ccco3)nc2C1	inactive
COc1cc(N)c(Cl)cc1NC(=O)c1ccccc1	inactive
CC(C)(C)c1ccc(S(=O)(=O)NCCc2ccncc2)cc1	inactive
COCC(=O)N(C[C@H]1N[C@@H](CO)[C@@H]1c1ccc(C2=CCCC2)cc1)C(C)C	inactive
CNC(=O)C[C@@H]1CC[C@H]2[C@H](COc3ccc(NC(=O)c4cccc(OC)c4)cc3C(=O)N2C)O1	inactive
CCCNC(=O)N1[C@H](CO)[C@H](c2ccc(-c3ccccc3)cc2)[C@@H]1CNC(C)=O	inactive
